Assay outcomes from PubChem BioAssay.
The list is not random: actives were taken first. Their share in the collection is about 21%.
SARS PLpro yeast – blocks SARS-CoV papain-like protease in a yeast assay; S. cerevisiae expressing SARS-CoV PLpro, growth rescue; Potency, µM (titrated, usually from 32.9 µM), inactives show at the top dose activity, positive = growth rescue, actives largely listed as activators; 330,000 compounds, 0.19% hits; AID 485353; further: potency means the concentration at half of the fitted maximal effect; 0% is about no effect; nearly all actives have a fitted effect of over 55% in size
Pf growth 48h – P. falciparum growth inhibition at 48 hours (one generation). P. falciparum luciferase growth in erythrocytes, 48 h. Potency, µM (highest dose often 28.7 µM), for the others: at the highest dose activity change, negative = inhibition, most hits filed as inhibitors. 310,000 compounds, 5.9% hits; active means well fitted inhibition curve with a large enough effect; inconclusive means small, poorly fitted or top-dose-only effect, or another doubt; inactive means no such curve, though single readings can be large or run the other way; further: potency means the concentration at half of the fitted maximal effect; on the % scale 0 is the no-effect control and ±100 the full control effect
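Cell-based growth assay: transgenic P. falciparum expressing firefly luciferase, cultured in red cells within RPMI 1640 containing 0.5% w/v Albumax, 24 mM bicarbonate and gentamycin. A drop in luciferase activity indicates inhibition.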
Pf growth 96h – inhibits malaria parasite growth, 96 h; Potency, µM (series often up to 28.7 µM), for inactives: at the top dose activity change, negative = inhibition, usual class: inhibitors; AID 504834; P. falciparum luciferase reporter growth, 96 h; 320,000 compounds, 6.9% hits; active means well fitted inhibition curve with a large enough effect; inconclusive means small, poorly fitted or top-dose-only effect, or another doubt; inactive means no such curve, though single readings can be large or run the other way; further: potency means the concentration at half of the fitted maximal effect; on the % scale 0 is the no-effect control and ±100 the full control effect
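Plates of compound plus infected erythrocytes (2% hematocrit, 0.05% parasitemia final) incubate 96 hours, 37 C, 5% CO2. Detection reagent added; reduced luminescence from the parasites' luciferase reporter flags inhibition.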
Shiga toxin inh – blocks Shiga toxin action in Vero cells. 290,000 compounds, 9.2% hits. Vero cells, Shiga toxin protein synthesis inhibition reporter. inhibition, % at 38.7 µM; in the data active means inhibition mostly above about 28%, no sharp cut-off; inactive means mostly below about 43%; further: 0% is about no effect
NS1 function inh – inhibitors of influenza NS1 protein function. Potency, µM (titrated, usually from 46.1 µM), inactives show top-dose activity, positive = more growth. 270,000 compounds, 0.4% hits. AID 2326; further: potency means the concentration at half of the fitted maximal effect; actives are rising curves; nearly all actives have a fitted effect of over 50% in size
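In this qHTS, NS1 from influenza A is expressed in budding yeast, where it slows growth. Cells are switched from glucose to 2% galactose medium (pH 6.0, -URA), treated with compound, and growth recovery is read at OD600.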
Cycloheximide cs – counter-screen for Shiga toxin inhibitors: cycloheximide protein synthesis inhibition. cell reporter, cycloheximide protein synthesis inhibition counterscreen. max response, %. 300,000 compounds, 12% hits. AID 2314; in the data active means max response mostly above about 13%, no sharp cut-off; inactive means mostly below about 14%; further: read at 38.3 µM for the half of the compounds with a filed dose; 0% is about no effect
* hit, by the source's call; u = inconclusive; x = no result given. Unless noted, the call rests on the fitted dose curve.

SMILES	SARS PLpro yeast	Pf growth 48h	Pf growth 96h	Shiga toxin inh	NS1 function inh	Cycloheximide cs
CCCCNC(=O)C1CC(=O)N(c2ccc(OC)cc2)C1c1ccc(OC)cc1 (stereo not given)	6%	7%	82%	-11	0%	-2
COc1ccc(C(=O)Nc2ccc(Cc3ccncc3)cc2)cc1Br	-1%	-10%	-3%	21	-2%	-1
Cc1cccc(S(=O)(=O)c2c(N)n(-c3ccccc3)c3nc4ccccc4nc23)c1	26%	u	9.3µM*	1	19%	-3
CCn1ncc(/C=N/NC(=O)c2cc(Cl)ccc2OC)c1C	14%	9%	-5%	-3	12%	-2
Cc1cc(Cl)ccc1OCC(=O)N1CCCCC1	-4%	71%	1%	64*	-15%	47*
COc1cccc(NC(=O)N2CCCC(C(=O)NC3CCCCC3C)C2)c1 (stereo not given)	16%	-17%	22%	27	8%	-3
COC(=O)C(NC=O)C(O)(Cc1ccccc1)C(F)(F)F (stereo not given)	6%	46%	-11%	74*	-3%	57*
COc1cc(OC)c(C2C(C#N)=C(C)NC(C)=C2C#N)c(C(=O)O)c1	1%	38%	8%	-1	6%	-3
Cc1ccc(NC(=O)CCN2C(=O)c3ccccc3Sc3ncccc32)cc1	1%	-24%	u	6	-7%	11
CC(C)CC(c1nnnn1Cc1cccs1)N1CCN(c2nc3ccccc3s2)CC1 (stereo not given)	-20%	12µM*	1%	-11	7%	20*
Cc1ccc2[nH]c(=O)c(CNS(=O)(=O)c3ccccc3)c(-c3ccccc3)c2c1	10%	-14%	94%	-8	-10%	-3
CCN(CC)S(=O)(=O)c1ccc(C(=O)NC2=NCCS2)cc1	-3%	20%	1%	-4	0%	-4
FC(F)(F)C1=CC(c2ccc(Br)cc2)=NCCN1	-6%	u	6.6µM*	-13	6%	-3
BrC(c1cccc2ccccc12)c1cccc2ccccc12	x	x	x	x	14%	x
c1ccc(-c2csc(Nc3cccnc3)n2)nc1	-5%	96%	24%	44*	-37%	35*
CCOC(=O)CSc1nc2ccccc2c(=O)[nH]1	3%	20%	12%	-5	-5%	-1
CCCCN(CC)CCNC(=S)Nc1ccc2nc(N3CCN(C)CC3)cc(C)c2c1	-3%	1.7µM*	u	-6	-6%	-7
O=C(Nc1ccc(F)cc1F)c1ccc2nc(N3CCOCC3)sc2c1	5%	80%	12µM*	49*	-11%	18*
Cc1ccc(C)c(NC(=S)NNC(=O)c2ccc(Br)o2)c1	u	-8%	5%	70*	25%	16*
Fc1ccc(NC(=S)NCCc2ccccn2)cc1	-1%	26%	-14%	7	2%	23
O=C(NC1CCCC1)c1cccc(Cn2cc([N+](=O)[O-])cn2)c1	22%	22%	-9%	-14	15%	-1
CCC(=O)c1ccc(OCC(=O)OCC(=O)c2cc(C)n(C)c2C)cc1	3%	u	13µM*	-8	-12%	-3
CCCCC(=O)NCCc1cc2c(OC)ccc(OC)c2[nH]c1=O	-3%	8%	x	-13	5%	-4
Cc1cc(Cl)ccc1OCCCC(=O)NNC(=O)c1ccncc1	14%	-12%	u	x	x	x
CCOC(=O)Cc1csc(NC(=O)c2ccc(S(=O)(=O)N3CCCCC3)cc2)n1	-1%	32%	5.9µM*	-12	-8%	-4
NNc1nc2cccnc2n(CCNc2ncc(C(F)(F)F)cc2Cl)c1=O	1%	u	12µM*	-2	x	6
COc1cc(OC)cc(C(=O)N[C@H](C(=O)OCC(=O)Nc2ccc(C(C)C)cc2)C(C)C)c1	22%	36%	4%	-27	22%	2
N#C/C(=C\c1cn[nH]c1-c1ccc(Cl)cc1)C(=O)NCc1ccccc1	-8%	7%	x	-21	10%	-1
